Our source for the outcome and AC50 values is PubChem BioAssay (EPA / NIEHS).

Read-out in assay [1]: Transforming growth factor beta 1 (TGFb1), TGFB1 (gene 7040)
Kind of assay: BSK_KF3CT_TGFb1: BioMAP Diversity Plus: KF3CT Assay for Transforming growth factor beta 1 (TGFb1) Biomarker Activity (AID 2283072). As to conditions: primary human keratinocytes with fibroblasts; actives raise or lower the signal. The method, boiled down: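 KF3CT co-culture (keratinocytes + fibroblasts), 24 h exposure → TGF-b1 ELISA → bidirectional fit, DMSO = baseline. Parallel SRB total-protein staining (0.1% SRB, 10% TCA fixation, 560 nm) for cytotoxicity.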

Read-out in assay [2]: C-C motif chemokine 2 (Homo sapiens) (UniProt P13500)
Kind of assay: BSK_KF3CT_MCP1: BioMAP Diversity Plus: KF3CT Assay for Monocyte Chemoattractant Protein 1 (MCP1/CCL2) Biomarker Activity (AID 2283073). As to conditions: primary human keratinocytes with fibroblasts; actives raise or lower the signal. The essentials:
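KF3CT skin co-culture (keratinocytes/foreskin fibroblasts), 24 h post-dose; MCP-1 by ELISA; gain/loss of signal fit bidirectionally vs DMSO baseline.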

Read-out in assay [3]: Matrix Metallopeptidase 9 (MMP9), MMP9 (gene 4318)
In words: BSK_KF3CT_MMP9: BioMAP Diversity Plus: KF3CT Assay for Matrix Metallopeptidase 9 (MMP9) Biomarker Activity (AID 2283074).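 As to AC50: MMP9 protein level quantified by ELISA in the co-culture.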 As to conditions: primary human keratinocytes with fibroblasts; actives raise or lower the signal. The method, boiled down:
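Values come from bidirectional fitting relative to DMSO of MMP-9 levels, which were measured by ELISA. Measurements were taken 24 h after chemical dosing of a keratinocyte and foreskin fibroblast co-culture.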

Read-out in assay [4]: urokinase plasminogen activator (uPA), PLAU (gene 5328)
In words: BSK_KF3CT_uPA: BioMAP Diversity Plus: KF3CT Assay for urokinase plasminogen activator (uPA) Biomarker Activity (AID 2283075). As to conditions: primary human keratinocytes with fibroblasts; actives raise or lower the signal. The method, boiled down: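 Values derive from bidirectional fitting against DMSO controls. Keratinocyte/foreskin fibroblast co-cultures received chemical; 24 h later uPA was detected by ELISA, with SRB total-protein staining in parallel wells for overt cytotoxicity.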

Read-out in another assay: CD40, CD40 (gene 958)
Kind of assay: BSK_LPS_CD40: BioMAP Diversity Plus: LPS Assay for CD40 Biomarker Activity (AID 2283076). As to conditions: primary human HUVEC with PBMC; actives raise or lower the signal. The essentials: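 ELISA readout of CD40 in HUVEC/PBMC co-culture (BSK_LPS system), 24 h post-dosing; bidirectional curve fit, DMSO baseline; parallel SRB total-protein staining for cytotoxicity.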

Read-out in assay [5]: E-selectin (Homo sapiens) (UniProt P16581)
In words: BSK_LPS_Eselectin: BioMAP Diversity Plus: LPS Assay for Eselectin Biomarker Activity (AID 2283077). As to conditions: primary human HUVEC with PBMC; actives raise or lower the signal. The method, boiled down: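 ELISA readout of E-selectin, 24 h post-dose, HUVEC + PBMC co-culture (LPS system). Gain or loss of signal vs DMSO baseline, bidirectional fit.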

Read-out in assay [6]: Interleukin-8 (IL8), CXCL8 (gene 3576)
Kind of assay: BSK_LPS_IL8: BioMAP Diversity Plus: LPS Assay for Interleukin-8 (IL8) Biomarker Activity (AID 2283078). As to conditions: primary human HUVEC with PBMC; actives raise or lower the signal. The method, boiled down: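 HUVEC + PBMC co-culture, LPS-activated; test chemicals dosed, IL-8 read by ELISA at 24 h. Bidirectional curve fit vs DMSO baseline (gain or loss of signal).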

Assay [7] can be described thus: BSK_LPS_SRB: Viability Assessment in the BioMAP Diversity Plus: LPS Assay (AID 2283079).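 Also: total protein by sulforhodamine B absorbance as a cytotoxicity measure; measured one day after compound addition; fitted in both directions against DMSO so loss or gain of signal counts.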 As to conditions: primary human HUVEC with PBMC. The essentials: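 HUVEC + PBMC co-culture, LPS-stimulated; compound 24 h. 10% TCA fix, 0.1% SRB stain, A560. Bidirectional fit vs DMSO.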
Read-out in assay [8]: Interleukin-1 alpha (IL1a), IL1A (gene 3552)
In words: BSK_LPS_IL1a: BioMAP Diversity Plus: LPS Assay for Interleukin-1 alpha (IL1a) Biomarker Activity (AID 2283080). As to conditions: primary human HUVEC with PBMC; actives raise or lower the signal. The essentials: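 HUVEC/PBMC co-culture, LPS system; 24 h after dosing; IL-1a by ELISA; gain or loss of signal fitted bidirectionally vs DMSO baseline.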

Read-out in assay [9]: Monocyte Chemoattractant Protein-1 (MCP1), CCL2 (gene 6347)
In words: BSK_LPS_MCP1: BioMAP Diversity Plus: LPS Assay for Monocyte Chemoattractant Protein-1 (MCP1) Biomarker Activity (AID 2283081).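 As to AC50: secreted MCP-1 protein quantified by ELISA in culture supernatant.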 As to conditions: primary human HUVEC with PBMC; actives raise or lower the signal. The method, boiled down:
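ELISA read-out of MCP-1 after 24 h chemical dosing of a human umbilical vein endothelial cell/peripheral blood mononuclear cell co-culture stimulated with LPS. Gain or loss of signal fitted relative to DMSO controls.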

Activity calls are given as the source filed them. The calls were made as follows: active = hit-call score of the fitted dose curve at least 0.9, where 1 is the maximum; inactive = score below 0.9.

E-selectin (Homo sapiens), sequence (P16581 whole entry, looked up): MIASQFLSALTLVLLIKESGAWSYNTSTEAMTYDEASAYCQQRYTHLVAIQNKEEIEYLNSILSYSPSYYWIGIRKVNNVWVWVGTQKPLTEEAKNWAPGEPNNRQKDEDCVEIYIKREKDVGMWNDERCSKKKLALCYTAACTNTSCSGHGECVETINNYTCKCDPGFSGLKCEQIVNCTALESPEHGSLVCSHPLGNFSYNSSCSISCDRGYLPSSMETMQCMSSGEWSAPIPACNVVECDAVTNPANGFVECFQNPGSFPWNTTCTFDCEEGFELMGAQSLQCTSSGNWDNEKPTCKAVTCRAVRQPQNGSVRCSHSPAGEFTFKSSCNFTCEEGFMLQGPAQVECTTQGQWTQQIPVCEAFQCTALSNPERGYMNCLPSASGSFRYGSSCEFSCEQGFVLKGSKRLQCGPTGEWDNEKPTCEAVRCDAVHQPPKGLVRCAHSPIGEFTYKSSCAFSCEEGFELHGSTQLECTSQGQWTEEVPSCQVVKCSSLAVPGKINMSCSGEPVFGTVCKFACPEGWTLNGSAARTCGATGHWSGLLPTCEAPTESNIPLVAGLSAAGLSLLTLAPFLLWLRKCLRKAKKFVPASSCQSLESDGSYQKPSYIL

Consider `CN(C)C(=O)Nc1ccc(Cl)cc1`, for which the outcome is “inactive” in assay [1]; “inactive” in assay [2]; “inactive” in [3]; “inactive” in [4]; “inactive” with CD40, CD40 (gene 958); “inactive” in assay [5]. Further, the outcome in [6], in assay [7], in assay [8] and in assay [9] was inactive.
Take `O=Cc1ccco1`: the outcome in assay [1] is “inactive”; in assay [2], “inactive”; in assay [3], “inactive”; in [4], “inactive”; with CD40, CD40 (gene 958), “inactive”; in assay [5] it was “inactive”. The outcome in [6], in assay [7], in assay [8] and in assay [9] was inactive.
As for `CCCCOC(=O)c1ccccc1C(=O)OCc1ccccc1`, the outcome in [1] was “inactive”; in [2], “inactive”; in [3], “inactive”; in [4] it was “inactive”; in the assay with CD40, CD40 (gene 958), “inactive”; in assay [5], “inactive”. In addition, the outcome in [6], in assay [7], in assay [8] and in assay [9] was inactive.
Turning to `CCC(C)c1ccc(O)cc1` (centres undefined), the outcome in [1] is “inactive”; in assay [2], “inactive”; in assay [3], “inactive”; in [4] it was “inactive”; with CD40, CD40 (gene 958), “inactive”; in assay [5], “inactive”. Also, the outcome in assay [6], in assay [7], in assay [8] and in assay [9] was inactive.
Regarding `COP(=S)(OC)SCN1C(=O)c2ccccc2C1=O`, the outcome was “inactive” in assay [1]; “inactive” in assay [2]; “inactive” in assay [3]; “inactive” in assay [4]; “inactive” in the assay with CD40, CD40 (gene 958); “inactive” in assay [5]. For the same molecule, the outcome in assay [6], in assay [7], in [8] and in [9] was inactive.
Turning to `COC(=O)c1ccccc1N`, the outcome is “inactive” in [1]; “inactive” in [2]; “inactive” in [3]; “inactive” in [4]; “inactive” with CD40, CD40 (gene 958); “inactive” in [5]. Besides, the outcome in assay [6], in [7], in [8] and in assay [9] was inactive.
Take `c1ccc2c(c1)oc1ccccc12`: the outcome in assay [1] is “inactive”; in [2] it was “inactive”; in assay [3], “inactive”; in [4], “inactive”; with CD40, CD40 (gene 958), “inactive”; in [5], “inactive”. In addition, the result in assay [6], in [7], in [8] and in [9] was inactive.
For the molecule `Nc1ccc(Oc2ccc(N)cc2)cc1`, the outcome was “inactive” in [1]; “inactive” in assay [2]; “inactive” in assay [3]; “inactive” in assay [4]; “inactive” with CD40, CD40 (gene 958); “inactive” in [5]. The result in assay [6], in assay [7], in assay [8] and in assay [9] was inactive.
With `Cc1cc(N=Nc2ccccc2C)ccc1N`, the AC50 in assay [1] was 28.5 µM (active); in assay [3], 19.9 µM (active); in assay [4], 39.2 µM (active); in assay [7], 9.83 µM (active). Besides, the outcome in [2] was “inactive”; with CD40, CD40 (gene 958) it was “inactive”; in assay [5] it was “inactive”; in assay [6], “inactive”; in [8], “inactive”; in [9], “inactive”.
Regarding `CN(C)[C@@H]1C(=O)C(C(N)=O)=C(O)[C@@]2(O)C(=O)C3=C(O)c4c(O)cccc4[C@@](C)(O)[C@H]3C[C@@H]12`, the outcome is “inactive” in [1]; “inactive” in [2]; “inactive” in assay [3]; “inactive” in assay [4]; “inactive” with CD40, CD40 (gene 958); “inactive” in [5]. For the same molecule, the outcome in assay [6], in [7], in assay [8] and in assay [9] was inactive.
Turning to `CNC(=O)Oc1cccc2c1OC(C)(C)C2`, the outcome is “inactive” in [1]; “inactive” in assay [2]; “inactive” in [3]; “inactive” in [4]; “inactive” with CD40, CD40 (gene 958); “inactive” in assay [5]. The result in assay [6], in assay [7], in assay [8] and in assay [9] was inactive.
In the case of `ClC1=C(Cl)[C@]2(Cl)[C@H]3[C@H]([C@@H]4C=C[C@H]3C4)[C@@]1(Cl)C2(Cl)Cl`, the AC50 in assay [1] is 22.4 µM (active); in assay [2], 22.3 µM (active); in [3], 11.6 µM (active); in [4], 28.7 µM (active); with CD40, CD40 (gene 958) it was 32.1 µM (active); in [5], 33.5 µM (active). For the same molecule, the AC50 was 33.8 µM (active) in [6], 30.5 µM (active) in assay [7], 28.9 µM (active) in assay [8] and 36.8 µM (active) in [9].
Turning to `C[N+](C)(C)CC1CO1` (centres undefined), the outcome was “inactive” in assay [1]; “inactive” in [2]; “inactive” in [3]; “inactive” in [4]; “inactive” with CD40, CD40 (gene 958); “inactive” in assay [5]. For the same molecule, the outcome in [6], in assay [7], in [8] and in assay [9] was inactive.
As to `CCOC(=O)[C@]1(c2ccccc2)Oc2ccccc2[C@@H]1N`, the result in [1], in [2], in assay [4], in [5], in assay [7] and in assay [8] was inactive. Further, in assay [9], the result was inactive. In addition, the AC50 in assay [3] is 31 µM (active); with CD40, CD40 (gene 958) it was 32.9 µM (active); in assay [6] it was 36.1 µM (active).
As for `CC(C)(C)OOC(=O)c1ccccc1`, the outcome in assay [1] was “inactive”; in assay [2] it was “inactive”; in [3], “inactive”; in assay [4], “inactive”; in the assay with CD40, CD40 (gene 958), “inactive”; in [5], “inactive”. For the same molecule, the result in [6], in assay [7], in assay [8] and in assay [9] was inactive.
Regarding `CC(C)COC(=O)c1ccccc1C(=O)OCC(C)C`, the outcome in assay [1] was “inactive”; in [2], “inactive”; in assay [3], “inactive”; in assay [4], “inactive”; in the assay with CD40, CD40 (gene 958), “inactive”; in assay [5] it was “inactive”. For the same molecule, the result in [6], in [7], in [8] and in assay [9] was inactive.
With `Clc1ccc(Cl)c(Cl)c1`, the outcome is “inactive” in assay [1]; “inactive” in [2]; “inactive” in assay [3]; “inactive” in [4]; “inactive” with CD40, CD40 (gene 958); “inactive” in assay [5]. Further, the result in assay [6], in assay [7], in assay [8] and in assay [9] was inactive.
Regarding `CN(C)c1ccc(C(=O)c2ccc(N(C)C)cc2)cc1`, the AC50 in assay [1] was 5.11 µM (active); with CD40, CD40 (gene 958), 17 µM (active); in assay [6], 6.12 µM (active); in [7], 13.4 µM (active). For the same molecule, the outcome in [2], in [3], in assay [4], in assay [5], in assay [8] and in assay [9] was inactive.
Regarding `[O-][Cl+]O`, the outcome in [1] is “inactive”; in [3], “inactive”; in assay [4], “inactive”; with CD40, CD40 (gene 958) it was “inactive”; in [5], “inactive”; in assay [6], “inactive”. The result in assay [7], in [8] and in assay [9] was inactive.
As to `CN(C)c1ccccc1`, the outcome in [1] is “inactive”; in [2], “inactive”; in [3] it was “inactive”; in assay [4] it was “inactive”; in the assay with CD40, CD40 (gene 958), “inactive”; in assay [5] it was “inactive”. The result in [6], in [7], in [8] and in assay [9] was inactive.
On to `CCN(CC)N=O`, for which the outcome in [1] was “inactive”; in assay [2], “inactive”; in [3], “inactive”; in assay [4], “inactive”; in the assay with CD40, CD40 (gene 958), “inactive”; in assay [5] it was “inactive”. Moreover, the result in [6], in assay [7], in assay [8] and in assay [9] was inactive.
